Screening data (PubChem)
PAX8 inh HTS: inhibitors of PAX8-driven TPO luciferase reporter, primary screen, RMG-I cells, single concentration; SteadyGlo, 24 h; inhibition, % at 12.6 µM; 1.2% of 360,000 active;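 active = mean replicate inhibition at least 60% with every replicate also reaching 60%; inconclusive = only one of the two criteria is met; inactive = mean below 60% and not all replicates reaching 60%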;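 note: luciferase light reporting Pax8 driven TPO promoter activity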
TWEAK Fn14 block: inhibitors of TWEAK-Fn14 signaling, primary screen, luciferase reporter cells, uHTS; TWEAK-stimulated Fn14 reporter cells, luciferase luminescence, 8 h; inhibition, % at 10 µM; 2% of 360,000 active; AID 1159606, 2016; in the data active = inhibition above about 50%
LGR2 inh: inhibitors of bursicon-induced LGR2 CRE-luciferase signal, primary screen, cell-based, HEK293, CRE-luciferase reporter, bursicon stimulation | Drosophila bursicon receptor LGR2 (rickets) | bursicon-stimulated, 4 h | inhibition, % at 9.99 µM | 0.35% of 380,000 active | AID 720647, 2013;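 active = drop in luminescence signal, shown as inhibition above about 50% in the replicate tests, limit read from the data, passing the limit was not always enough; inconclusive = probably only some replicates passing the limit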;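 note: agonist challenge used bursicon conditioned medium at about half maximal strength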
EWS-Fli block: EWS/Fli-driven NR0B1 reporter inhibitors, primary screen, A673 cells, NR0B1 luciferase, luminescence, MLPCN library; inhibition, % at 12.6 µM; viability-normalised; 0.67% of 350,000 active;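 active = mean inhibition of at least 50% after viability correction, with every replicate also passing that limit; inconclusive = mean reaches 50% but only one of two replicates passes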;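 note: firefly luciferase signal divided by Alamar Blue viability fluorescence both relative to DMSO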
LMP1 NFkB inh: EBV LMP1-driven NF-kappaB luciferase reporter inhibitors, primary screen, cell-based, luminescence, single point | AID 504558, 2011 | inhibition, % at 12.5 µM | 0.69% of 350,000 active | LMP1-induced NF-kappaB luciferase reporter cells; in the data active = inhibition above about 41%; inconclusive = no clear call, values can overlap the other calls
TROY signal inh: inhibitors of TROY-driven NF-kB signaling, primary screen, Q293 LMP1-TROYcd cells, NF-kB luciferase, uHTS. Q293 LMP1-TROYcd NF-kB luciferase reporter, 4 h. 0.98% of 360,000 active. inhibition, % at 10 µM;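 active = compounds whose plate-normalised and pattern-corrected inhibition of the luciferase reporter signal at the single screening dose is 50% or more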
Of the large screens only hits and unclear results are named; the others gave an inactive call. An excerpt weighted towards active compounds, which were near 3.2% of everything screened.

Cc1nn(-c2ccccc2)c(C)c1-c1nnc(-c2c(C)nn(-c3ccccc3)c2C)o1	TROY signal inh 50.1
CCCC(=O)NC(c1ccco1)c1cc(Cl)c2cccnc2c1O (stereo not given)	none (no result: PAX8 inh HTS, LGR2 inh, EWS-Fli block)
CCNC(=O)[C@@H]1[C@@H](CO)[C@@H]2Cn3c(ccc(-c4cccc(C(=O)N(C)C)c4)c3=O)[C@H]1N2	none (no result: PAX8 inh HTS, TWEAK Fn14 block, LMP1 NFkB inh, TROY signal inh)
Cc1oc2c(c1C(=O)c1ccc(Cl)cc1)C(=O)C(=O)c1ccccc1-2	TWEAK Fn14 block 91, LMP1 NFkB inh 90 (no result: PAX8 inh HTS, LGR2 inh, EWS-Fli block)
COc1cc2c(cc1NC(=O)C(C)Sc1ccc(NC(C)=O)cc1)oc1ccccc12 (stereo not given)	TWEAK Fn14 block 66 (no result: EWS-Fli block)
CCC(C)(C)c1ccc(Oc2ccc(N)cc2)cc1	PAX8 inh HTS inconclusive, TWEAK Fn14 block 100.8, EWS-Fli block 65.2, LMP1 NFkB inh 51.0, TROY signal inh 88.7 (no result: LGR2 inh)
COCC(=O)N1CC2(C1)CN(C(=O)NC1CCCC1)[C@@H](CO)c1c2c2ccc(OC)cc2n1C	none (no result: TWEAK Fn14 block, LMP1 NFkB inh, TROY signal inh)
CCCC#Cc1ccc2c(c1)O[C@@H](CN(C)C(=O)Nc1ccccc1F)[C@H](C)CN([C@@H](C)CO)S2(=O)=O	none (no result: TWEAK Fn14 block, LMP1 NFkB inh, TROY signal inh)
Oc1cccc(/C=N/n2c(C3CCCCC3)n[nH]c2=S)c1	none
CCCNC(=O)Nc1ccc2c(c1)OC[C@@H](C)N(C(C)=O)C[C@H](C)[C@H](OC)CN(C)C2=O	none (no result: TWEAK Fn14 block, LMP1 NFkB inh, TROY signal inh)
COc1ccc(S(=O)(=O)Nc2ccc3c(c2)CC(=O)N([C@@H](C)CO)C[C@@H](C)[C@H](CN(C)Cc2ccc(Cl)c(Cl)c2)O3)cc1	none (no result: TWEAK Fn14 block, LMP1 NFkB inh, TROY signal inh)
c1ccc(COc2ccc(-c3cc4nc(NCCOc5ccccc5)ccn4n3)cc2)cc1	none (no result: LMP1 NFkB inh)
O=C(O)c1ccc(N/N=C/C=C/c2ccccc2)cc1	TWEAK Fn14 block 63
O=C(NCC[C@H]1CC[C@@H](NS(=O)(=O)c2ccc(F)cc2)[C@H](CO)O1)c1ccccc1F	none (no result: PAX8 inh HTS, TWEAK Fn14 block, LMP1 NFkB inh, TROY signal inh)
CCOC(=O)c1cnc2ccc(C(=O)OC)cc2c1Nc1ccc(C(=O)O)cc1	PAX8 inh HTS 104
Cc1noc(C)c1NC(=O)Nc1ccc2c(c1)C(=O)N([C@@H](C)CO)C[C@@H](C)[C@H](CN(C)CC1CCCCC1)OCCCC[C@@H](C)O2	none (no result: PAX8 inh HTS, TWEAK Fn14 block, LMP1 NFkB inh, TROY signal inh)
c1ccc(-c2ncc3c(ccc4ccccc43)n2)cc1	TWEAK Fn14 block 84, LGR2 inh 81, TROY signal inh 51 (no result: EWS-Fli block)
CCC(=O)N(C1=C(NC)C(=O)c2ccccc2C1=O)C(C)C	PAX8 inh HTS 74.0, TWEAK Fn14 block 61.0
COc1cc(OC)c2c(-c3cccc(-c4ccoc4)c3)cc(=O)oc2c1	none
Cc1cccc(C(=O)O/N=C(\N)c2ccccn2)c1	PAX8 inh HTS 84.3, TWEAK Fn14 block 101.9, LGR2 inh 100.2, EWS-Fli block 76.8, TROY signal inh 85.1
c1ccc2c(NCC3CCCO3)nc(N3CCCCC3)nc2c1 (stereo not given)	PAX8 inh HTS 63
O=C1C=CC(=O)c2c(O)c(N3CCN(CCOCCO)CC3)c(Br)c(O)c21	PAX8 inh HTS 97.4, EWS-Fli block inconclusive, LMP1 NFkB inh 82.0
COc1cc(N2C(=O)C=CC2=O)c(OC)cc1Cl	PAX8 inh HTS 110
CC1CCC/C=C/C(=O)c2c(O)cc(O)cc2CC(=O)O1 (stereo not given)	TWEAK Fn14 block 94, LGR2 inh 69 (no result: PAX8 inh HTS)
COc1ccc(-c2ccc(C(=O)C3CC3)cc2)cc1	none
CO[C@H]1CN(C)C(=O)c2ccc(NS(=O)(=O)c3ccc(-c4ccccc4)cc3)cc2OC[C@@H](C)NC[C@H]1C	none (no result: TWEAK Fn14 block, LMP1 NFkB inh, TROY signal inh)
Cc1noc(C)c1NC(=O)N(C)C[C@H]1Oc2ccc(NS(=O)(=O)c3ccc(Cl)cc3)cc2CC(=O)N([C@H](C)CO)C[C@H]1C	none (no result: TWEAK Fn14 block, LMP1 NFkB inh, TROY signal inh)
COc1ccc(NC(=O)c2nc3ccccc3s2)cc1	TWEAK Fn14 block 61
COc1cccc(NC(=O)Nc2ccc3c(c2)C(=O)N(C)[C@@H]2CC[C@H](CC(=O)O)O[C@@H]2CO3)c1	none (no result: TWEAK Fn14 block, LMP1 NFkB inh, TROY signal inh)
O=C(O)c1ccc(N/N=C/c2ccc(-c3ccccc3Cl)o2)cc1	TWEAK Fn14 block 51
S=C(Nc1ccc(Cl)cc1)c1nc2ccccc2s1	none (no result: PAX8 inh HTS, LGR2 inh, EWS-Fli block)
O=C(NC1CCCCC1)C(c1cccnc1)N(C(=O)CCl)c1ccc(F)cc1 (stereo not given)	PAX8 inh HTS 109.2, EWS-Fli block 56.6, LMP1 NFkB inh 75.8
